# Records with an inconclusive call do not appear. The source made the active and inactive calls. Rule for the calls: active = hit-call score of the fitted dose curve at least 0.9, where 1 is the maximum; inconclusive = response in the unintended direction; inactive = score below 0.9.
# Legend:
# [1] = target: human MAP Kinase-Activated Protein Kinase 2 (MAPKAPK2), MAPKAPK2 (gene 9261) (UniProt P49137); assay: NVS_ENZ_hMAPKAPK2: NovaScreen (NVS) Enzymatic Assay for human MAP Kinase-Activated Protein Kinase 2 (MAPKAPK2) (AID 2283178)
# In short: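 Cell-free recombinant human MAPKAPK2 activity measured by fluorescence with electrophoretic mobility shift separation of substrate and product, 1 hr after dosing. Loss of signal versus DMSO; primary screen at 25 uM, concentration-response up to 50 uM.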
# [2] = target: human Phosphodiesterase 4A1 (PDE4A1), PDE4A (gene 5141) (UniProt P27815); assay: NVS_ENZ_hPDE4A1: NovaScreen (NVS) Enzymatic Assay for human Phosphodiesterase 4A1 (PDE4A1) (AID 2283191)
# In short: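 Cell-free recombinant human PDE4A1 with fluorescent substrate; product separated by electrophoretic mobility shift, 1 h. Screened at 25 uM, then up to 50 uM in concentration-response; loss of signal fitted against DMSO.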
# [3] = target: human Phosphodiesterase 10 (PDE10), PDE10A (gene 10846) (UniProt Q9Y233); assay: NVS_ENZ_hPDE10: NovaScreen (NVS) Enzymatic Assay for human Phosphodiesterase 10 (PDE10) (AID 2283195)
# In short: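 Recombinant human PDE10 with fluorescent substrate, 1 h, product separated by electrophoretic mobility shift. Loss of enzyme activity fitted against DMSO; initial screen 25 uM in duplicate, actives run to 50 uM maximum.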
# [4] = target: human Phosphodiesterase 5 (PDE5), PDE5A (gene 8654) (UniProt O76074); assay: NVS_ENZ_hPDE5: NovaScreen (NVS) Enzymatic Assay for human Phosphodiesterase 5 (PDE5) (AID 2283194)
# In short: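 Recombinant human PDE5 with specific substrate, read 1 h after dosing by fluorescence with electrophoretic mobility-shift separation of substrate and product. Initial single-concentration duplicate screen at 25 uM, actives followed in concentration series; loss of activity versus DMSO.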
# [5] = target: human Matrix Metalloproteinase-2 (MMP2), MMP2 (gene 4313) (UniProt P08253); assay: NVS_ENZ_hMMP2: NovaScreen (NVS) Enzymatic Assay for human Matrix Metalloproteinase-2 (MMP2) (AID 2283184)
# In short: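 Cell-free recombinant MMP2 activity with a fluorescent substrate, read 1 h after dosing. Primary screen in duplicate at 25 uM; actives then run in concentration series; loss of signal fitted versus DMSO.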
# [6] = target: human Matrix Metalloproteinase-3 (MMP3), MMP3 (gene 4314) (UniProt P08254); assay: NVS_ENZ_hMMP3: NovaScreen (NVS) Enzymatic Assay for human Matrix Metalloproteinase-3 (MMP3) (AID 2283185)
# In short: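 Cell-free recombinant human MMP3 activity, fluorescence intensity read 1 h after dosing. Primary screen duplicate at 25 uM, actives retested in concentration series; loss of signal vs DMSO baseline.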
# [7] = target: human Matrix Metalloproteinase-7 (MMP7), MMP7 (gene 4316) (UniProt P09237); assay: NVS_ENZ_hMMP7: NovaScreen (NVS) Enzymatic Assay for human Matrix Metalloproteinase-7 (MMP7) (AID 2283183)
# In short: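 Cell-free fluorescence enzymatic assay read 1 h after compound addition, activity loss analyzed against DMSO. Primary duplicate testing at 25 uM; compounds meeting threshold rerun in singleton concentration-response up to 50 uM.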
# [8] = target: human Matrix Metalloproteinase-1 (MMP1), MMP1 (gene 4312) (UniProt P03956); assay: NVS_ENZ_hMMP1: NovaScreen (NVS) Enzymatic Assay for human Matrix Metalloproteinase-1 (MMP1) (AID 2283181)
# In short: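 Human MMP1 enzyme activity measured by fluorescence 1 h after dosing, cell-free, with a specific substrate. Screened in duplicate at 25 uM; hits (e.g. 30% inhibition) run in concentration-response up to 50 uM; loss of signal versus DMSO.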
# [9] = target: Collagenase 3 (Homo sapiens) (UniProt P45452); assay: NVS_ENZ_hMMP13: NovaScreen (NVS) Enzymatic Assay for human Matrix Metalloproteinase-13 (MMP13) (AID 2283182)
# In short: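 Recombinant MMP13 cleaving fluorescent substrate, cell-free, measured 1 h after dosing. Primary duplicate screen at 25 uM; actives tested in concentration-response up to 50 uM; loss of signal relative to DMSO.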
# [10] = target: cAMP-dependent protein kinase catalytic subunit alpha (Homo sapiens) (UniProt P17612); assay: NVS_ENZ_hPKA: NovaScreen (NVS) Enzymatic Assay for human Protein Kinase A (PKA) (AID 2283192)
# In short: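 Recombinant human PKA with specific fluorescent substrate, product separated by electrophoretic mobility shift, read 1 h after dosing. Primary screen at 25 uM in duplicate; actives then run in concentration-response up to 50 uM, activity relative to DMSO.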
# [11] = target: human Protein Phosphatase, Mg2+/Mn2+ Dependent 1A (PPM1A), PPM1A (gene 5494) (UniProt P35813); assay: NVS_ENZ_hPPM1A: NovaScreen (NVS) Enzymatic Assay for human Protein Phosphatase, Mg2+/Mn2+ Dependent 1A (PPM1A) (AID 2283198)
# In short: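 Cell-free recombinant PPM1A phosphatase assay with fluorescent substrate, read 1 h after dosing by electrophoretic mobility shift. Chemicals screened in duplicate at 25 uM, then in concentration-response up to 50 uM; loss of activity versus DMSO.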
# [12] = target: human MET Proto-Oncogene, Receptor Tyrosine Kinase (MET), MET (gene 4233) (UniProt P08581); assay: NVS_ENZ_hMet: NovaScreen (NVS) Enzymatic Assay for human MET Proto-Oncogene, Receptor Tyrosine Kinase (MET) (AID 2283180)
# In short: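 Cell-free MET kinase assay using recombinant protein and fluorescent substrate, with mobility-shift separation; read 1 h after dosing. Primary duplicate at 25 uM; actives in singleton concentration-response to 50 uM maximum. Signal loss versus DMSO.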
# [13] = target: human Mitogen- and Stress-activated Protein Kinase-1 (Msk1), RPS6KA5 (gene 9252) (UniProt O75582); assay: NVS_ENZ_hMsk1: NovaScreen (NVS) Enzymatic Assay for human Mitogen- and Stress-activated Protein Kinase-1 (Msk1) (AID 2283187)
# In short: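 Recombinant kinase with fluorescent substrate; product separated by electrophoretic mobility shift, read 1 h after dosing. Screened in duplicate at 25 uM; hits (e.g. ≥30% inhibition) tested in concentration–response up to 50 uM. DMSO baseline.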
# [14] = target: human NIMA (Never In Mitosis Gene A)-Related Kinase 2 (NEK2), NEK2 (gene 4751) (UniProt P51955); assay: NVS_ENZ_hNEK2: NovaScreen (NVS) Enzymatic Assay for human NIMA (Never In Mitosis Gene A)-Related Kinase 2 (NEK2) (AID 2283188)
# In short: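 Cell-free NEK2 enzyme activity after 1 h exposure, read by fluorescence with electrophoretic mobility shift separating substrate and product. Primary screen in duplicate at 25 uM; actives then run as concentration series. Loss of signal versus DMSO scored.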
# [15] = target: human p21 Activated Kinase 4 (PAK4), PAK4 (gene 10298) (UniProt O96013); assay: NVS_ENZ_hPAK4: NovaScreen (NVS) Enzymatic Assay for human p21 Activated Kinase 4 (PAK4) (AID 2283189)
# In short: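 Cell-free recombinant human PAK4 activity assay; fluorescent substrate and product separated by electrophoretic mobility shift, read 1 h after dosing. Initially tested in duplicate at 25 uM, relative to DMSO baseline.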
# [16] = target: human Phosphoinositide 3-kinase alpha (PI3Ka), PIK3CA (gene 5290) (UniProt P42336); assay: NVS_ENZ_hPI3Ka: NovaScreen (NVS) Enzymatic Assay for human Phosphoinositide 3-kinase alpha (PI3Ka) (AID 2283196)
# In short: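 Chemicals were first screened at 25 uM in duplicate, then hits were run as concentration series up to 50 uM. Enzyme activity was measured by fluorescence after mobility-shift separation, with loss of signal relative to DMSO taken as activity.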
# PPP2CA (gene 5515) = PPP2CA (gene 5515) (UniProt P67775); assay: NVS_ENZ_hPPP2CA: NovaScreen (NVS) Enzymatic Assay for human Protein Phosphatase 2 Aatalytic subunit Alpha (PPP2CA) (AID 2283199)
# In short: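 Recombinant human PPP2CA with fluorescent substrate; product separated from substrate by electrophoretic mobility shift, read 1.33 h after dosing. Duplicate single-point at 25 uM, then singleton concentration-response up to 50 uM; loss of signal versus DMSO.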
# [17] = target: human Protein Tyrosine Phosphatase Non-receptor Type 1 (PTPN1), PTPN1 (gene 5770) (UniProt P18031); assay: NVS_ENZ_hPTPN1: NovaScreen (NVS) Enzymatic Assay for human Protein Tyrosine Phosphatase Non-receptor Type 1 (PTPN1) (AID 2283201)
# In short: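 Cell-free fluorogenic-substrate activity assay on recombinant enzyme, read 1.33 h after dosing by fluorescence and electrophoretic mobility shift; loss of signal vs DMSO baseline. Primary screen in duplicate at 25 uM, hits then run in concentration-response up to 50 uM.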
# [18] = target: human Matrix Metalloproteinase-9 (MMP9), MMP9 (gene 4318) (UniProt P14780); assay: NVS_ENZ_hMMP9: NovaScreen (NVS) Enzymatic Assay for human Matrix Metalloproteinase-9 (MMP9) (AID 2283190);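 note: cell-free recombinant MMP9 protease activity read by fluorescent substrate signal; active means inhibition seen as loss of fluorescence signal versus DMSO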
# In short: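 Inhibition was scored as loss of fluorescence signal against DMSO controls. The recombinant protease was exposed to chemicals for 1 hour before reading; initial testing used 25 uM in duplicate.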
# [19] = target: Serine/threonine-protein phosphatase PP1-alpha catalytic subunit (Homo sapiens) (UniProt P62136); assay: NVS_ENZ_hPPP1CA: NovaScreen (NVS) Enzymatic Assay for human Protein Phosphatase 1 Aatalytic subunit Alpha (PPP1CA) (AID 2283200)
# In short: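 Recombinant enzyme activity read by fluorescence with electrophoretic mobility shift separating substrate from product, 1.33 h after dosing; loss of signal vs DMSO baseline. Primary screen in duplicate at 25 uM; actives retested in concentration-response up to 50 uM.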
# Sequence of human Protein Phosphatase, Mg2+/Mn2+ Dependent 1A (PPM1A), PPM1A (gene 5494) (P35813 whole entry, looked up): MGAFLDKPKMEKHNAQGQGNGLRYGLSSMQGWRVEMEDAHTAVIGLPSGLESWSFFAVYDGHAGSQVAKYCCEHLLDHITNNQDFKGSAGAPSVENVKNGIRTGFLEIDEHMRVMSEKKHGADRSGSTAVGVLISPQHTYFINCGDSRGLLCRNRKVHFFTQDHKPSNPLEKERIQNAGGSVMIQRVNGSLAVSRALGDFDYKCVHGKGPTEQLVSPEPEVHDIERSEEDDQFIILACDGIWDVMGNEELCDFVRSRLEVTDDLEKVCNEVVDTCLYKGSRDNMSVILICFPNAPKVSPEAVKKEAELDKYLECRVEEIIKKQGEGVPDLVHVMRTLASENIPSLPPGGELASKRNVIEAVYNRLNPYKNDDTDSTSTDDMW
# Sequence of human Matrix Metalloproteinase-7 (MMP7), MMP7 (gene 4316) (P09237 whole entry, looked up): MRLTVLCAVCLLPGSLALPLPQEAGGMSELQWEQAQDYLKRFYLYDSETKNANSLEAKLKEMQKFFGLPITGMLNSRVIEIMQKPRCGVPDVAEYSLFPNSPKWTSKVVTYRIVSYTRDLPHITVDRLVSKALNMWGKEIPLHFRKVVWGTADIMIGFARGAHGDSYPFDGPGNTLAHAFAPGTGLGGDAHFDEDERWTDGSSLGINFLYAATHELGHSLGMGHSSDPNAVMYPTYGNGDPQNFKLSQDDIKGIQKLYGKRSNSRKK
# Sequence of human Matrix Metalloproteinase-1 (MMP1), MMP1 (gene 4312) (P03956 whole entry, looked up): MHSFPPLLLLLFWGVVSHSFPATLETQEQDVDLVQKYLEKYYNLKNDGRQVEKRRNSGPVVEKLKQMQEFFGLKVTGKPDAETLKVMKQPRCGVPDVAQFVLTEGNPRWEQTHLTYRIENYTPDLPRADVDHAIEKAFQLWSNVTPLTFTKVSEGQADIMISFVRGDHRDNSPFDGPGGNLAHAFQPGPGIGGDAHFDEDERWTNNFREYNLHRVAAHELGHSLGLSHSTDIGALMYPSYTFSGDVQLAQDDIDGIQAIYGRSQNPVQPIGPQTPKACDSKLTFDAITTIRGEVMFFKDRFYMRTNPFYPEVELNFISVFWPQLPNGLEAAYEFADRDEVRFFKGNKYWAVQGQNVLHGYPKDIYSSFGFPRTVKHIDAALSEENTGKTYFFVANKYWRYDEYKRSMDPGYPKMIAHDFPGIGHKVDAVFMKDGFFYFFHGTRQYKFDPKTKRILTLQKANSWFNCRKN
# Sequence of Serine/threonine-protein phosphatase PP1-alpha catalytic subunit (Homo sapiens) (P62136 whole entry, looked up): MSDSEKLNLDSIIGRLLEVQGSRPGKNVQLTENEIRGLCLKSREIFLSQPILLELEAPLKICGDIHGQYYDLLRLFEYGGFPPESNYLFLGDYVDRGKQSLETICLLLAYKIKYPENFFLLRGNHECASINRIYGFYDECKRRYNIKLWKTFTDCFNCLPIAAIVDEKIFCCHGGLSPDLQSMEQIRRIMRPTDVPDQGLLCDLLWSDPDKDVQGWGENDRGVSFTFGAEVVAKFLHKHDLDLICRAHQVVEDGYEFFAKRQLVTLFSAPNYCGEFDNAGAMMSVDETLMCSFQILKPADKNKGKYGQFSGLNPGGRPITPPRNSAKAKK
# Sequence of human Matrix Metalloproteinase-2 (MMP2), MMP2 (gene 4313) (P08253 whole entry, looked up): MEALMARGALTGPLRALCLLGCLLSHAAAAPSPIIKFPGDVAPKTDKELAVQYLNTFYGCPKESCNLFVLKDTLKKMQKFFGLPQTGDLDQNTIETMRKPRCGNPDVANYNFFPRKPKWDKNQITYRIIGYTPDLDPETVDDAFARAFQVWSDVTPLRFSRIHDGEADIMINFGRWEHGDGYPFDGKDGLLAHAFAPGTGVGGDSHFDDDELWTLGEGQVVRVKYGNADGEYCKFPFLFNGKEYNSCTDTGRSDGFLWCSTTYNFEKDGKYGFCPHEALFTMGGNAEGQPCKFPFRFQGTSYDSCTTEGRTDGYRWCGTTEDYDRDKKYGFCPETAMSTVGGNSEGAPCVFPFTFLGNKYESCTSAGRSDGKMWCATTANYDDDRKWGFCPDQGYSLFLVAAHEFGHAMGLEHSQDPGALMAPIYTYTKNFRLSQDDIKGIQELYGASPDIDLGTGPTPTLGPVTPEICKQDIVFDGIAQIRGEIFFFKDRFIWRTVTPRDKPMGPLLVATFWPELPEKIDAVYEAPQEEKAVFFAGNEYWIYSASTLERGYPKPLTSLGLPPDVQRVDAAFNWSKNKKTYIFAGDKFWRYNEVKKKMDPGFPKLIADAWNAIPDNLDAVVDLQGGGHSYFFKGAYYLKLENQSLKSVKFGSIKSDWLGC
# Sequence of human MAP Kinase-Activated Protein Kinase 2 (MAPKAPK2), MAPKAPK2 (gene 9261) (P49137 whole entry, looked up): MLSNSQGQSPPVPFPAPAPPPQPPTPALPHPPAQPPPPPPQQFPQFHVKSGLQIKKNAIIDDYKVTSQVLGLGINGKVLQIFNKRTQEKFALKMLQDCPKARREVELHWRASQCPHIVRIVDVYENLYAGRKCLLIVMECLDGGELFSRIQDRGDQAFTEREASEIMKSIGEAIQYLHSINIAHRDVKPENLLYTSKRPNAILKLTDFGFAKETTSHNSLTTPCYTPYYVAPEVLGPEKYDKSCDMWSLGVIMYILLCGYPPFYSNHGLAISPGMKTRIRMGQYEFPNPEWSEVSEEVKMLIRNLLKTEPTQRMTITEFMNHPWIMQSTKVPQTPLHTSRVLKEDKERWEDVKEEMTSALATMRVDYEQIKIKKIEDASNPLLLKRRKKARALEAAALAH
# Sequence of human Matrix Metalloproteinase-3 (MMP3), MMP3 (gene 4314) (P08254 whole entry, looked up): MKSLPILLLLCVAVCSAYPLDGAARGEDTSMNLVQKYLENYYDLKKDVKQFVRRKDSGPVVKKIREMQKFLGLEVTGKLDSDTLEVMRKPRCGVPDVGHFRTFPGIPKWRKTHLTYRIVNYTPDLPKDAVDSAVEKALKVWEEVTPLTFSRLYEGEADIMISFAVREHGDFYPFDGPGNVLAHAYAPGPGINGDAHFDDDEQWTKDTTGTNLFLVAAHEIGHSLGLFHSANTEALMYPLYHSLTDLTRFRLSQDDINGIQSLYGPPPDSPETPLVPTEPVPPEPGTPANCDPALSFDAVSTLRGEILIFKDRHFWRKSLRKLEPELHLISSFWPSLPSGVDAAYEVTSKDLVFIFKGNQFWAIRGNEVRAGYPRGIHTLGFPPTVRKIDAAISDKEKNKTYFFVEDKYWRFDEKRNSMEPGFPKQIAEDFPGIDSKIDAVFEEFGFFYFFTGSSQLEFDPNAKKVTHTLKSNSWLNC
# Sequence of human Phosphodiesterase 4A1 (PDE4A1), PDE4A (gene 5141) (P27815 whole entry, looked up): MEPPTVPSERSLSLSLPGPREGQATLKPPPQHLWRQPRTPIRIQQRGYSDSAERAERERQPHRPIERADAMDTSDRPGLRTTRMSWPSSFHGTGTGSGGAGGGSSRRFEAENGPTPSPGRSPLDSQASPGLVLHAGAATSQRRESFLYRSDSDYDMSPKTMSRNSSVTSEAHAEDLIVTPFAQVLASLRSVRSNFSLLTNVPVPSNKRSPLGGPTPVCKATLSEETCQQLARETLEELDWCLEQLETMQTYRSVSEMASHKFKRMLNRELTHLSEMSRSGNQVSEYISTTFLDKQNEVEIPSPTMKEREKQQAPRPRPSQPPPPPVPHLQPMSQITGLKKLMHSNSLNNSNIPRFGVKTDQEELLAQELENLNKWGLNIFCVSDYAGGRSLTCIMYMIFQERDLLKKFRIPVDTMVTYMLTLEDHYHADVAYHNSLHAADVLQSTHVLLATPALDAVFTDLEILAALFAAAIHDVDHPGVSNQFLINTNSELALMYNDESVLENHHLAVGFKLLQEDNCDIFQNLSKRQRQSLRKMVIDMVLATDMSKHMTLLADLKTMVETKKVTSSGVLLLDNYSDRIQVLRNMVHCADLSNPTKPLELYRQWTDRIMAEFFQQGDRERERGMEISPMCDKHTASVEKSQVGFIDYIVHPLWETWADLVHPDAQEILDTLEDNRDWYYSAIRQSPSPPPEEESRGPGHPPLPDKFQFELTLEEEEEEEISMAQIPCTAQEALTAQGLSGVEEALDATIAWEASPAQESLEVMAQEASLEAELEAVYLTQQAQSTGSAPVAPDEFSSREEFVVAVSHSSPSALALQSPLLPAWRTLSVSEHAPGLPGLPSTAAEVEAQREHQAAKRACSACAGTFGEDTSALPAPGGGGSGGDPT
# Sequence of human Phosphodiesterase 10 (PDE10), PDE10A (gene 10846) (Q9Y233 whole entry, looked up): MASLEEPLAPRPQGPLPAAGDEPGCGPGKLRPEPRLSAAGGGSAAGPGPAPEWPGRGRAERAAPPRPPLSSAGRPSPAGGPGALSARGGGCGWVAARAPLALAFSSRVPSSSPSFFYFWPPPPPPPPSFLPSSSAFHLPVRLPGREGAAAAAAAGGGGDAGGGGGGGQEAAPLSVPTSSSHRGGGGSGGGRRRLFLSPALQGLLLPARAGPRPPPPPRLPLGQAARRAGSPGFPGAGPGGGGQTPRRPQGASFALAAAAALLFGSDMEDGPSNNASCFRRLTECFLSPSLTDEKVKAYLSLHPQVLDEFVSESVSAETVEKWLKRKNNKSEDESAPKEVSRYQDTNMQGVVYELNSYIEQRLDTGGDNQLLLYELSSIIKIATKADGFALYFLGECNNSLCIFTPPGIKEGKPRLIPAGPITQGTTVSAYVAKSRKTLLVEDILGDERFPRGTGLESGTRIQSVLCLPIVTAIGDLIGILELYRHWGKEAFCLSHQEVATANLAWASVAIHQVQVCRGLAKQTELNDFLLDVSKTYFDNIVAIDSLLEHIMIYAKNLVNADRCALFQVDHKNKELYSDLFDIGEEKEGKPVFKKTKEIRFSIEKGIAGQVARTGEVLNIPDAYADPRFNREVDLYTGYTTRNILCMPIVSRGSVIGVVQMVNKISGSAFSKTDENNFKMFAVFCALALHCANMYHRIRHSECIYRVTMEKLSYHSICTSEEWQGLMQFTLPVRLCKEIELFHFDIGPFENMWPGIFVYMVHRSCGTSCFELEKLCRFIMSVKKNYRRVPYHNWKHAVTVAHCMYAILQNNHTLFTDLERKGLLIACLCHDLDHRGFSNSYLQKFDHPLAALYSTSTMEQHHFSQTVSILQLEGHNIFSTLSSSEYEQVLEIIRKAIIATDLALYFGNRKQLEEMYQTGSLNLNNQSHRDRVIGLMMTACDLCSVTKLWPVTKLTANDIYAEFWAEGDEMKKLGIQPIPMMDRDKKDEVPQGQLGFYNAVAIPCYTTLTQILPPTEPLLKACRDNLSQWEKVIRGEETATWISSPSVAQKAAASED
compound,measurement,setting,value
O=C(Oc1ccc(Br)cc1)N1CCN2CCC1CC2,outcome,[1],inactive
same,outcome,[2],inactive
same,outcome,[3],inactive
Nc1ccc(Cl)cc1N,outcome,[1],inactive
same,AC50,[4],12.6 µM (active)
CN(C)C(=O)Nc1ccc(Cl)cc1,AC50,[5],17.9 µM (active)
same,outcome,[6],inactive
CC(C)N(Cc1ccccc1)C(=O)C(C)(C)C,outcome,[1],inactive
same,outcome,[7],inactive
Nc1ccc(Oc2ccc(N)cc2)cc1,AC50,[5],19.2 µM (active)
Oc1ccccc1Cl,outcome,[8],inactive
same,outcome,[5],inactive
same,outcome,[6],inactive
[As]#[In],outcome,[7],inactive
CCOc1cccc(C2(N3CCN(c4ccccc4)CC3)CCC(C)CC2)c1 (stereo unspecified),outcome,[8],inactive
same,AC50,[9],17.7 µM (active)
same,outcome,[10],inactive
same,outcome,[11],inactive
CN(C)[C@@H]1C(=O)C(C(N)=O)=C(O)[C@@]2(O)C(=O)C3=C(O)c4c(O)cccc4[C@@](C)(O)[C@H]3C[C@@H]12,outcome,[9],inactive
same,outcome,[6],inactive
CC(C)COC(=O)c1ccccc1C(=O)OCC(C)C,outcome,[7],inactive
O=C(Nc1ccccc1)c1ccccc1I,outcome,[9],inactive
same,outcome,[7],inactive
CNC(=O)Oc1cccc2c1OC(C)(C)C2,outcome,[5],inactive
CCNS(=O)(=O)C(F)(F)C(F)(F)C(F)(F)C(F)(F)C(F)(F)C(F)(F)C(F)(F)C(F)(F)F,outcome,[12],inactive
same,outcome,[7],inactive
same,outcome,[13],inactive
same,outcome,[14],inactive
same,outcome,[15],inactive
same,outcome,[2],inactive
same,outcome,[10],inactive
same,outcome,[4],inactive
same,outcome,[3],inactive
same,outcome,[16],inactive
same,outcome,PPP2CA (gene 5515),inactive
same,outcome,[17],inactive
CC(C)(C)C(O)(CCc1ccc(Cl)cc1)Cn1cncn1 (stereo unspecified),outcome,[5],inactive
same,outcome,[6],inactive
Nc1ccc(N=Nc2ccccc2)cc1,AC50,[8],16.9 µM (active)
O=[N+]([O-])C(Br)(CO)CO,outcome,[12],inactive
CCN(CC)N=O,outcome,[1],inactive
same,outcome,[13],inactive
same,outcome,[10],inactive
same,outcome,[4],inactive
same,outcome,PPP2CA (gene 5515),inactive
same,outcome,[17],inactive
O=[N+]([O-])c1ccc(Oc2ccc(Cl)cc2Cl)cc1,outcome,[8],inactive
same,outcome,[18],inactive
COP(=S)(OC)SCN1C(=O)c2ccccc2C1=O,AC50,[8],11.7 µM (active)
Cc1ccc(N=C=O)cc1N=C=O,AC50,[9],4.21 µM (active)
same,AC50,[5],10.3 µM (active)
same,AC50,[6],40 µM (active)
same,outcome,[18],inactive
same,outcome,[11],inactive
same,outcome,[19],inactive
CCC[CH2][Sn]([Cl])([CH2]CCC)[CH2]CCC,AC50,[7],12.8 µM (active)
CCCSC(=O)N(CCC)CCC,outcome,[1],inactive
same,outcome,[4],inactive
CCCCCOC(=O)c1ccccc1C(=O)OCCCCC,outcome,[5],inactive
Clc1ccc(C(c2ccc(Cl)cc2)C(Cl)(Cl)Cl)cc1,outcome,[5],inactive
CCCCC(CC)COC(=O)c1ccc(C(=O)OCC(CC)CCCC)c(C(=O)OCC(CC)CCCC)c1 (stereo unspecified),outcome,[14],inactive
Oc1ccc2ccc3cccc4ccc1c2c34,AC50,[10],6.65 µM (active)
CCC12COCN1COC2,outcome,[11],inactive
CCCCOC(=O)c1ccccc1C(=O)OCc1ccccc1,outcome,[11],inactive
N#CC(Br)(Br)C(N)=O,outcome,[19],inactive
Nc1ccc([N+](=O)[O-])cc1,outcome,[19],inactive

# — PubChem BioAssay (EPA / NIEHS)
